Shown are actives, neighbours in structure and some others; about 6.3% of the full set was active somewhere.
Mdm2 MdmX PPI: inhibitors of human Mdm2-MdmX association, primary screen, cell-based, luminescence, split luciferase, SaOS-2, uHTS | hit rate 3% among 330,000 | Protein Mdm4 (Homo sapiens) + E3 ubiquitin-protein ligase Mdm2 (Homo sapiens), … | inhibition, % at 8 µM | AID 485346, 2010 | SaOS-2 split-luciferase Mdm2/MdmX complementation;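 active = inhibition of at least 50% at 8 µM in the primary screen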
tim23-1 inh: growth inhibitors of tim23-1 mutant yeast, primary screen, luminescence, uHTS. inhibition, % at 20 µM. hit rate 1.3% among 330,000. S. cerevisiae tim23-1 growth, BacTiter-Glo luminescence, 24 h;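 active = growth inhibition of the mutant yeast at or above 50%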;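 note: temperature-sensitive mutant grown at 25 °C; plate controls were DMSO-treated mutant yeast for no effect and medium wells lacking yeast for full effect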
TIM10 inh: growth inhibitors of isogenic TIM10 control yeast, primary screen, counter-screen for tim10-1 yeast inhibitor project, luminescence, uHTS; hit rate 1.4% among 330,000; S. cerevisiae TIM10 strain growth, BacTiter-Glo luminescence, 24 h; inhibition, % at 10 µM;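 active = inhibition of 40% or more at the single tested concentration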;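 note: wild-type TIM10 isogenic control strain grown at permissive 25 °C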
MPTP block: mitochondrial permeability transition pore inhibitors, primary screen, biochemical, isolated mouse mitochondria, absorbance. Ca2+ swelling absorbance, 30 min. inhibition, % at 10 µM. hit rate 1.4% among 360,000. AID 602449, 2012;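 active = inhibition of 50% or more, scaled per plate between neutral and stimulator controls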;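 note: 0% = DMSO wells given calcium and 100% = 1 mM EGTA wells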
tim10-1 inh: growth inhibitors of tim10-1 mutant yeast, primary screen, luminescence, uHTS. S. cerevisiae tim10-1 ts strain growth, BacTiter-Glo, 24 h. inhibition, % at 20 µM. hit rate 2.2% among 330,000;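 active = inhibition of at least 40%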;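 note: mutant grown at 25 °C; 0% = DMSO wells with yeast and 100% = wells holding no yeast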
TIM10 conf: growth inhibitors of wild-type TIM10 yeast, confirmation, counter-screen for tim10-1 synthetic lethality project, single concentration, luminescence, S. cerevisiae | shares compounds with TIM10 inh | S. cerevisiae tim10 strain growth, BacTiter-Glo luminescence, 24 h | hit rate 63% among 4,600 | inhibition, % at 10 µM | AID 463215, 2010;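 active = inhibition of yeast growth at or above a set limit in either of two replicates at 10 µM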;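 note: this counterscreen used the strain with wild-type TIM10; 0% = yeast with DMSO and 100% = medium wells lacking yeast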
* marks the source's active call; other numbers are inactive results; . = not tested or not shown.

SMILES	Mdm2 MdmX PPI	tim23-1 inh	TIM10 inh	MPTP block	tim10-1 inh	TIM10 conf
CSc1ccc(/C=N/NC(=O)CN2CCN(Cc3ccc(Cl)cc3)CC2)cc1	2	18	41*	0	31	7
O=C(Nc1ccc(F)cc1)C1CCN(S(=O)(=O)c2ccc3[nH]c(=O)oc3c2)CC1	29	-7	74*	-2	-8	6
CC(=O)C1CCC2C3CC(C)=C4CC(O)CCC4(C)C3CCC12C (stereo unspecified)	.	.	.	0	.	.
O=C(COC(=O)CC1CC2CCC1C2)Nc1ccc(F)cc1 (stereo unspecified)	1	31	43*	4	27	28
COc1ccc(-c2nc(C3CCCCC3)c3cc(OC)ccc3n2)cc1	-35	5	-6	12	8	.
Cc1ccccc1OCC(O)Cn1c(NCc2ccccc2)nc2c1c(=O)[nH]c(=O)n2C (stereo unspecified)	15	-4	3	2	6	.
CCOC1=C2CN(S(=O)(=O)c3ccccc3)[C@H](c3ccccc3)C[C@H]2n2c(=O)n(-c3ccccc3)c(=O)n2C1	.	.	.	0	.	.
Cc1cc(C)c(S(=O)(=O)NCCc2ccncc2)c(C)c1	-9	-6	-11	0	14	.
N#CC(c1nc2ccccc2nc1N1CCCC1)S(=O)(=O)c1ccccc1 (stereo unspecified)	14	28	41*	1	38	17
CCn1c(CNc2cccc(Cl)c2)nnc1SCc1ccccc1	3	44	41*	4	39	49*
Cn1c(SCC(=O)Nc2cccc(C(=O)O)c2)nnc1-c1cc2cc(Br)ccc2o1	-8	19	1	0	16	.
COC(=O)[C@]12CCCCC=C1N(Cc1ccco1)C(=O)[C@H](CC(=O)N1CCCCC1)C2	.	.	.	-1	.	.
O=C(OCc1nc2ccccc2s1)c1ccccc1O	-13	3	5	0	5	.
CCCC(=O)Nc1cccc(-c2nc3ccccc3o2)c1	-6	-8	47*	0	25	12
CCCC(=O)Nc1ccc(NC(=O)c2cccs2)cn1	18	19	40*	0	-15	-1
O=C(Nc1cccc(C2OCCCO2)c1)c1cccs1	18	28	44*	0	38	-5
NC(=O)Nc1ccc(Oc2ncc(C(F)(F)F)cc2Cl)cc1	0	21	12	0	30	.
O=C(Nc1ccc([N+](=O)[O-])cc1)c1cc2ccccc2nc1Cl	-11	10	15	32	29	.
Cc1cc(C(F)F)n2nc(C(=O)Nc3ccccc3F)nc2n1	4	-4	64*	1	-20	-8
Cc1ccc(F)cc1C(=O)N1CCOCC1c1cc(C(=O)NCc2ccccc2)no1 (stereo unspecified)	.	.	.	0	.	.
O=C(Nc1ccc2oc(-c3ccncc3)nc2c1)c1cccs1	-9	40	53*	1	-6	51*
O=C(N/N=C/c1ccc[nH]1)c1ccc(O)cc1	7	0	-17	0	-7	.
CC(C)c1ccc(S(=O)(=O)N2CCN(C(=S)NCc3ccco3)CC2)cc1	14	40	49*	3	40	-32
CC(C)CCNC(=O)c1ccc(C2SCC(=O)N2Cc2ccco2)cc1 (stereo unspecified)	4	6	54*	0	26	2
O=C(Nc1cccc(Cl)c1)c1ccc2ncsc2c1	-18	31	50*	0	25	45*
SMILES	Mdm2 MdmX PPI	tim23-1 inh	TIM10 inh	MPTP block	tim10-1 inh	TIM10 conf
CNC(=O)c1cc2c(ccc3ccccc32)o1	-13	37	61*	0	38	59*
COc1ccc(C(=O)NCCCN2CCCC2=O)cc1S(=O)(=O)N1CCOCC1	.	.	.	-1	.	.
O=c1c2cc(F)ccc2sn1-c1ccc(F)cc1	15	37	47*	1	20	57*
COc1cccc(NC(=O)Nc2cc(C(=O)O)ccc2C)c1	-5	21	8	-1	15	.
S=C(Nc1ccccc1)Nc1cc(Cl)ccc1Oc1ccccc1	2	46	48*	16	35	-7
CCn1c(-c2cc(-c3ccccc3)sc2N)n[nH]c1=S	-6	41	45*	4	25	43*
